High-throughput results: PubChem, several laboratories
Hits are enriched below; roughly 1.7% of the tested compounds scored in any of these assays.
Rin1-Abl PPI inh: inhibitors of Rin1-Abl protein binding, primary screen, biochemical, TR-FRET; Tyrosine-protein kinase ABL1 (Homo sapiens) + Ras and Rab interactor 1 (Homo sapiens), …; inhibition, % at 7.35 µM; 360,000 tested, 0.4% active; AID 588664, 2011; in the data active means inhibition above about 5%, passing the limit was not always enough
SUMO1 PPI mod: modulators of SUMO1 protein-protein interactions, primary screen, biochemical, uHTS; 360,000 tested, 0.33% active; Small ubiquitin-related modifier 1 (Homo sapiens), P63165; inhibition, % at 20 µM; SUMO1 binding to a labelled peptide, TR-FRET, 1 h; AID 602429, 2012; in the data active means inhibition above about 37%
Target sequence (P63165 whole entry, looked up): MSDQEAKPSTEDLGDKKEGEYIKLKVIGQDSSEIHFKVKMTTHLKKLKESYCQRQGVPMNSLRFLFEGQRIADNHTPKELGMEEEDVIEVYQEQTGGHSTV
Neddyl block: inhibitors of cullin neddylation, primary screen, biochemical, TR-FRET, uHTS, NAE and Ubc12 | NEDD8-conjugating enzyme Ubc12 (Homo sapiens) + NEDD8-activating enzyme E1 regulatory … | inhibition, % at 25 µM | 360,000 tested, 0.58% active | AID 651699, 2012; in the data active means inhibition above about 36%
ATG4B inhibitor: ATG4B protease inhibitors, primary screen, biochemical, fluorescence, uHTS; ATG4B cleavage of LC3-PLA2, NBD-HPC fluorescence, 1 h; Cysteine protease ATG4B (Homo sapiens), Q9Y4P1; 340,000 tested, 0.51% active; inhibition, % at 8.33 µM; in the data active means inhibition above about 40%
Target sequence (Q9Y4P1 whole entry, looked up): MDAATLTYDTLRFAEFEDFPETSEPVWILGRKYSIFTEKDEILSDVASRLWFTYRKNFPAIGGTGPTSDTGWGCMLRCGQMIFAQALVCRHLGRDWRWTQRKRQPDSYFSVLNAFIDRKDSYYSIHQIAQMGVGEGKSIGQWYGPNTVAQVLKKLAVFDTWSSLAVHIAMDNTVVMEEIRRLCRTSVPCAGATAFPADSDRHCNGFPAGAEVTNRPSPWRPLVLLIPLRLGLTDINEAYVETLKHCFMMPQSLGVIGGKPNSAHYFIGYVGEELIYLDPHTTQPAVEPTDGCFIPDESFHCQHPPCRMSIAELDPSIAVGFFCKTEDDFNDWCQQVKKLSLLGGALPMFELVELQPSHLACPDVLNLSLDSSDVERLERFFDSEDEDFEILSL
* marks the source's active call; other numbers are inactive results; · = no result shown.

SMILES	Rin1-Abl PPI inh	SUMO1 PPI mod	Neddyl block	ATG4B inhibitor
COCCNC(=O)COC(=O)c1cc(-c2ccc(OC)cc2)nc2ccccc12	-1.6	-23.7	43.7*	-13.0
O=C(COc1ccc(F)c(Cl)c1)N1CCN(c2ccccn2)CC1	3.2	4.7	23.2	0.9
Cc1cccc(C(CC(=O)NCc2ccco2)c2ccccc2)c1O (centres undefined)	0.8	0.8	-0.1	2.1
O=C(O)c1ccc(N/N=C/c2cn(Cc3ccc(F)cc3)c3ccccc23)cc1	-1.6	-8.9	45.5*	13.6
COc1c(Br)cc(/C=N/n2c(-c3ccccc3)n[nH]c2=S)c(O)c1Br	2.8	20.5	22.1	17.2
COc1ccc(C(=O)NCCNc2nc3c(C)cccc3cc2C#N)cc1OC	-0.6	-6.1	39.2*	-13.8
Cc1ccc(C(O)c2ncc(-c3ccc(C(F)(F)F)cc3)[nH]2)cc1F (centres undefined)	2.6	4.6	1.5	·
CN1CCc2c(sc3c2C(=O)NC(c2ccccc2)N3)C1 (centres undefined)	-2.2	-4.2	23.3	-9.4
COc1ccc(/C=C2\CCC(C3CCCC3)C2=O)cc1Cn1nc(C)cc1C (centres undefined)	-0.1	-5.8	8.8	34.9
O=C(COC(=O)c1ccccc1)Nc1ncc([N+](=O)[O-])s1	-0.5	58.0*	-12.1	19.5
COC(=O)c1ccc(CSc2nnc(-c3ccncc3)o2)cc1	1.1	-5.9	2.8	-0.5
CCc1nnc(NC(=O)c2ccc(OC)cc2)s1	-1.6	2.3	11.3	-7.5
CC(=O)Nc1nn(C)c2nc3cc(C)ccc3cc12	-3.7	-15.5	34.0	-8.5
C/C(=N\OCC(=O)N/N=C/c1ccc(C)cc1O)c1cccs1	-3.9	-6.9	40.5*	-13.0
O=C(COC(=O)c1ccc2c(c1)OCO2)NC1CCCCC1	-0.3	0.0	3.0	-7.3
O=C(Nc1ccccc1)Nc1ncc([N+](=O)[O-])s1	-4.0	-28.6	-47.4	6.6
O=C(c1ccc(Br)o1)N1CCN(c2ccc3nnc(-c4ccc(F)cc4)n3n2)CC1	1.6	48.8*	4.2	-5.5
CC(C)C(=O)N1CCCC1(C)C(=O)Nc1ccc(-n2cncn2)cc1 (centres undefined)	0.6	0.0	-1.2	·
Cc1c(CCC(=O)O)c(=O)oc2c(C)c(OCc3cc4c(cc3Cl)OCO4)ccc12	-2.6	81.1*	-29.7	-4.0
CC(C)n1ncc2c(C(=O)NCC(=O)Nc3ccccc3Br)cc(C3CC3)nc21	-0.1	0.5	40.4*	-8.7
Cc1cc(=O)c2c([nH]1)c(C)cc1[nH]c(C)c(C)c12	-0.7	9.4	42.9*	-0.2
CC1=NOC(=O)/C1=C\c1ccc(-c2cc(Cl)ccc2Cl)o1	-4.1	47.5*	0.8	5.9
CC(=O)Nc1ccc(C=NNc2nnc(NN=Cc3ccc(NC(C)=O)cc3)c3ccccc23)cc1	3.9	39.5*	8.7	5.1
O=C(NCCCN1CCCC1=O)C1CCN(S(=O)(=O)c2ccc(Cl)cc2)CC1	2.2	38.3*	-22.0	1.8
CCCn1c(SCC(=O)Nc2ccc3c(c2)OCO3)n[nH]c1=O	2.5	35.2*	6.8	-3.0
SMILES	Rin1-Abl PPI inh	SUMO1 PPI mod	Neddyl block	ATG4B inhibitor
C=CCn1c(N)c(C(=O)NCC2CCCO2)c2nc3ccccc3nc21 (centres undefined)	-1.9	43.9*	·	0.1
O=C(O)C1Nc2c(C(=O)N3CCOCC3)cccc2C2C=CCC12 (centres undefined)	6.8*	28.7	1.4	1.5
Cc1ccc(S(=O)(=O)NC(=O)C2(C)CCN2C(=O)Cc2cccs2)nc1 (centres undefined)	-4.5	-1.6	-0.4	·
O=C(Nc1nnc(-c2cccs2)s1)C1CC1	-1.1	-14.1	5.2	-8.0
CCCCc1c(-c2ccccc2OC)ncn1CCc1ccccc1Cl	·	8.3	8.9	·
O=C(COc1ccc(Cl)cc1Cl)Nc1ccc(C(=O)Nc2ccccc2C(=O)O)cc1	1.1	40.5*	37.0	-0.7
COc1ccc(Cl)cc1NC(=O)CSc1nc2[nH]ncc2c(=O)[nH]1	-2.9	5.3	7.2	·
COc1ccccc1NNC(=O)c1cc(C(C)(C)C)nn1Cc1ccccc1	0.0	2.9	5.3	-5.3
CC(CNC(=O)CN1C(=O)CCSc2ccccc21)c1ccccc1 (centres undefined)	-2.6	0.0	3.8	3.4
Cc1cc(/C=N/NC(=O)c2cccc(N(C)C)c2)c(C)n1-c1cc(C(=O)O)cc(C(=O)O)c1	1.6	22.0	39.5*	8.4
Cc1cccc(-n2ncc3c(NCCCN4CCCC4=O)ncnc32)c1	2.3	-0.5	38.4*	-8.5
Cc1ccc(S(=O)(=O)N(C)C[C@@H]2OCCCC[C@@H](C)Oc3ccc(NS(=O)(=O)c4c(C)noc4C)cc3C(=O)N([C@H](C)CO)C[C@@H]2C)cc1	4.2	-2.0	-3.9	·
Cc1ccc(C(=O)Nc2nnc(CC(=O)N/N=C/c3ccc(O)c(O)c3)s2)cc1	2.9	95.8*	11.8	-3.0
CC(C)C[C@@H]1COc2cc(N3CCSCC3)ccc2S(=O)(=O)N1	·	-2.1	20.2	·
C=CCOC(=O)COc1ccc2c(C)c(C)c(=O)oc2c1C	0.2	-4.1	40.6*	-0.8
CCOC(=O)C1(C)CCCN(C(=O)c2ccc3ccccc3c2)C1 (centres undefined)	-2.4	-4.5	-10.0	·
O=C(O)c1ccc(-n2cccc2/C=C2/NC(=O)N(c3ccccc3)C2=O)cc1	-2.1	88.6*	-11.3	5.3
N#Cc1c(N)n(C2OC(CO)C(O)C2O)c2ncnc(N)c12 (centres undefined)	2.0	0.7	17.1	2.9
CCC1=NN2C(=N)/C(=C\c3ccc(OCc4cc(=O)n5nc(CC)sc5n4)c(OC)c3)C(=O)N=C2S1	-0.1	43.8*	-2.2	2.8
O=C(NN=Cc1ccc(O)c(O)c1)c1ccccc1	7.2	-5.7	-8.8	·
COc1ccc(C2Nc3cccc(O)c3C(=O)N2Cc2ccccc2)cc1COc1ccc(NC(C)=O)cc1 (centres undefined)	0.9	1.5	11.3	·
CCC(=O)NC(c1ccccc1OC)c1ccc2cccnc2c1O (centres undefined)	13.9*	-9.7	-11.8	8.4
O=C(NCc1ccncc1)c1csc([C@@H]2C[C@H](O)[C@@H](CO)O2)n1	-0.7	-4.4	-1.8	·
CNC(=O)NC(=O)C(C)OC(=O)c1c2c(nc3ccccc13)/C(=C/c1cccs1)CC2 (centres undefined)	-2.3	-2.3	44.8*	-5.0
COc1ccc(-c2oc3ncnc(NCCCN4CCOCC4)c3c2-c2ccc(OC)cc2)cc1	-6.0	-12.6	·	-12.2
CN1CCc2c(sc3c2C(=O)NC(c2ccccn2)N3)C1 (centres undefined)	0.1	-9.4	47.8*	-1.4
O=C(O)c1ccccc1-c1ccc(/C=c2\sc3nc4cc(Br)cnc4n3c2=O)o1	5.0	75.1*	-28.6	27.8
CCOC(=O)CCc1n[nH]c(=O)[nH]c1=O	0.3	-1.9	-10.4	5.6
